Laboratory results taken from PMC7826789 (International Journal of Molecular Sciences, 2021).

Assays:
Conditions in all cases: Compound Concentration (nM):1000
PIK3CA(C420R) = test system: PIK3CA(C420R)
PIK3CA(E542K) = test system: PIK3CA(E542K)
PIK3CA(E545A) = test system: PIK3CA(E545A)
PIK3CA(E545K) = test system: PIK3CA(E545K)
PIK3CA(H1047L) = test system: PIK3CA(H1047L)
PIK3CA(H1047Y) = test system: PIK3CA(H1047Y)
PIK3CA(I800L) = test system: PIK3CA(I800L)
PIK3CA(M1043I) = test system: PIK3CA(M1043I)
PIK3CA(Q546K) = test system: PIK3CA(Q546K)
PIK3CA = test system: PIK3CA
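Note: KINOMEscan scanMAX binding as percent activity remaining versus control; lower means stronger binding.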

Row | Structure (SMILES) | Percent Control (PIK3CA(C420R)) [%] | Percent Control (PIK3CA(E542K)) [%] | Percent Control (PIK3CA(E545A)) [%] | Percent Control (PIK3CA(E545K)) [%] | Percent Control (PIK3CA(H1047L)) [%] | Percent Control (PIK3CA(H1047Y)) [%] | Percent Control (PIK3CA(I800L)) [%] | Percent Control (PIK3CA(M1043I)) [%] | Percent Control (PIK3CA(Q546K)) [%] | Percent Control (PIK3CA) [%]
1 | NS(=O)(=O)c1ccc(N/N=C2\C(=O)Nc3ccc(C(=O)NCc4ccncc4)cc32)cc1 [GW300657X] | 90 | 85 | 100 | 75 | 89 | 72 | 85 | 94 | 83 | 100
2 | COc1cc(/C=N/Nc2ncnc3[nH]ncc23)ccc1O [GW578748X] | 97 | 63 | 82 | 59 | 18 | 84 | 51 | 43 | 62 | 82
3 | COc1ccccc1-c1cc(/C=C2\C(=O)Nc3ncc(Br)cc32)cc(Br)c1O [GW442130X] | 78 | 100 | 76 | 100 | 100 | 50 | 100 | 60 | 100 | 83
4 | COc1cc(C=NNc2ncnc3c2cnn3-c2ccccc2)ccc1O [GW513184X] | 78 | 100 | 76 | 100 | 100 | 62 | 100 | 59 | 100 | 78
5 | COC(=O)Nc1nc2ccc(Oc3ccc(NC(=O)Nc4cc(C(F)(F)F)ccc4F)cc3)cc2s1.Cl [GW693917A] | 95 | 96 | 100 | 83 | 91 | 84 | 82 | 100 | 94 | 100
6 | COc1ccc(COc2ccc(Cc3cnc(N)nc3N)cc2OC)cc1 [GW632580X] | 100 | 96 | 100 | 91 | 75 | 100 | 93 | 100 | 100 | 76
7 | C/C(Nc1ccc(S(N)(=O)=O)cc1)=C1/C(=O)Nc2ccccc21 [GW335962X] | 95 | 100 | 100 | 100 | 100 | 85 | 100 | 100 | 100 | 100
8 | NS(=O)(=O)c1ccc(Nc2ncc(-c3ccccc3)o2)cc1 [GW572399X] | 100 | 100 | 100 | 100 | 93 | 100 | 100 | 93 | 100 | 100
9 | CCS(=O)(=O)c1ccc(OC)c(Nc2ncc(-c3cccc(F)c3)o2)c1 [GW621970X] | 100 | 100 | 100 | 100 | 100 | 97 | 100 | 93 | 100 | 100
10 | NS(=O)(=O)c1ccc(N/N=C2\C(=O)Nc3ccc(-c4cnco4)cc32)cc1 [GW276655] | 81 | 89 | 98 | 89 | 94 | 87 | 91 | 87 | 97 | 96
11 | CCc1ccc(Oc2nccc(-c3c(-c4ccc(F)cc4)ncn3C3CCNCC3)n2)cc1 [SB-242719] | 81 | 98 | 87 | 92 | 63 | 81 | 91 | 100 | 90 | 92
12 | O=C1Nc2ccc(C(=O)c3ccco3)cc2C1=Cc1cc(Cl)c(O)c(Cl)c1 [GW406108X] | 76 | 76 | 83 | 72 | 41 | 79 | 34 | 93 | 77 | 91
13 | Cl.c1ccc(Cc2nc3ccc(Nc4ncnc5ccccc45)cc3[nH]2)cc1 [GR269666A] | 100 | 100 | 100 | 99 | 100 | 100 | 100 | 100 | 100 | 100
14 | Cl.O=C(O[C@H]1CN[C@H](C#Cc2cc3ncnc(Nc4ccc5c(cnn5Cc5ccccc5)c4)c3s2)C1)N1CCOCC1 [GSK200398A] | 100 | 100 | 100 | 85 | 100 | 100 | 83 | 100 | 98 | 100
15 | COc1cc2ncn(-c3cc(O[C@H](C)c4ccccc4Cl)c(C(N)=O)s3)c2cc1OC [GSK237701A] | 65 | 44 | 62 | 51 | 53 | 56 | 49 | 52 | 58 | 54
16 | COc1cc(C)c(N(C)C(=O)CN(C)C)cc1Nc1nc(Nc2cccc(F)c2C(N)=O)c2cc[nH]c2n1 [GSK2219385] | 84 | 100 | 97 | 100 | 100 | 67 | 100 | 100 | 100 | 100
17 | COc1cc2ncnc(Nc3ccc4c(cnn4Cc4ccccc4)c3)c2cc1OC.Cl [GW282449A] | 100 | 100 | 100 | 100 | 100 | 100 | 99 | 100 | 100 | 100
18 | CC1=C(C(=O)Nc2ccc3[nH]ncc3c2)C(c2ccc3ccccc3c2)CC(=O)N1 (stereo not shown) [GSK270822A] | 90 | 83 | 91 | 88 | 97 | 89 | 93 | 74 | 86 | 90
19 | COc1ccc2[nH]c3c4[nH]c5ccc(OC)cc5c4c4c(c3c2c1)C(=O)NC4=O [GW296115X] | 90 | 92 | 100 | 84 | 74 | 89 | 93 | 95 | 91 | 91
20 | CCn1c(-c2nonc2N)nc2c(C#CC(C)(C)O)nc(OCCNC)cc21.Cl [GSK949675] | 100 | 100 | 88 | 100 | 100 | 77 | 100 | 100 | 100 | 75

Row | Structure (SMILES) | Percent Control (PIK3CA(C420R)) [%] | Percent Control (PIK3CA(E542K)) [%] | Percent Control (PIK3CA(E545A)) [%] | Percent Control (PIK3CA(E545K)) [%] | Percent Control (PIK3CA(H1047L)) [%] | Percent Control (PIK3CA(H1047Y)) [%] | Percent Control (PIK3CA(I800L)) [%] | Percent Control (PIK3CA(M1043I)) [%] | Percent Control (PIK3CA(Q546K)) [%] | Percent Control (PIK3CA) [%]
21 | CN(C)CCNC(=O)Nc1ccc(N(C)c2ccnc(Nc3ccc(CS(C)(=O)=O)cc3)n2)cc1.Cl [GW830900A] | 100 | 84 | 100 | 80 | 100 | 98 | 86 | 92 | 87 | 92
22 | CC1=C(C(=O)Nc2ccc3[nH]ncc3c2)C(c2ccc(Cl)c(Cl)c2)CC(=O)N1 (stereo not shown) [GSK299115A] | 90 | 73 | 90 | 73 | 97 | 76 | 78 | 68 | 83 | 82
23 | COc1ccc2c(-c3ccnc(Nc4cccc(OC(F)(F)F)c4)n3)cnn2n1 [GW810372X] | 86 | 100 | 90 | 97 | 75 | 82 | 91 | 100 | 100 | 100
24 | COc1cccc(-c2c[nH]c3c(N/N=C/c4ccncc4)ncnc23)c1 [GW814408X] | 100 | 100 | 100 | 100 | 99 | 78 | 100 | 99 | 100 | 95
25 | NS(=O)(=O)c1ccc(N/N=C2\C(=O)Nc3ccc(Cl)cc32)cc1 [GW280670X] | 100 | 100 | 100 | 100 | 100 | 100 | 100 | 100 | 100 | 100
26 | COc1cc(N2CCN(C(C)C)CC2)ccc1Nc1nc(Nc2ccc(F)cc2C(=O)NC[C@@H](O)CO)c2cc[nH]c2n1 [GSK1392956A] | 99 | 100 | 100 | 95 | 100 | 83 | 97 | 97 | 100 | 100
27 | NS(=O)(=O)c1ccc(N/N=C2\C(=O)Nc3ccc(C(=O)NCCc4c[nH]cn4)cc32)cc1 [GW300660X] | 100 | 100 | 100 | 100 | 98 | 100 | 98 | 81 | 100 | 100
28 | Cl.O=S1CCN(Cc2ccc(-c3ccc4ncnc(Nc5ccc(OCc6ccccc6)c(F)c5)c4c3)o2)CC1 [GW576924A] | 100 | 100 | 100 | 100 | 100 | 100 | 100 | 88 | 100 | 100
29 | CN1CCN(C(=O)c2ccc(NC(=O)Nc3ccc(N(C)c4ccnc(Nc5ccc(CS(C)(=O)=O)cc5)n4)cc3)cc2)CC1.Cl [GW830263A] | 100 | 98 | 100 | 97 | 96 | 100 | 98 | 100 | 100 | 98
30 | Cl.O=C(Nc1ccc(Oc2ccc3[nH]c(NC(=O)c4ccco4)nc3c2)cc1)Nc1cc(C(F)(F)F)ccc1F [GW683134A] | 100 | 99 | 100 | 100 | 78 | 100 | 100 | 100 | 100 | 100
31 | C[C@@H](Oc1cc(-n2cnc3ccc(OC4CCN(C)CC4)cc32)sc1C(N)=O)c1ccccc1Cl [GSK579289A] | 60 | 80 | 67 | 78 | 76 | 100 | 78 | 72 | 100 | 65
32 | COc1ccc2cc(-c3c(-c4ccncc4)nc(-c4ccc(S(C)(=O)=O)cc4C)n3C)ccc2c1 [SB-633825] | 88 | 79 | 84 | 81 | 100 | 91 | 83 | 83 | 91 | 70
33 | CCS(=O)(=O)c1ccc(OC)c(Nc2ncc(-c3cccc(OC)c3)o2)c1 [GW580509X] | 100 | 100 | 100 | 100 | 100 | 98 | 100 | 100 | 100 | 100
34 | Nc1ncnc2occ(-c3ccc(NC(=O)Nc4cc(C(F)(F)F)ccc4F)cc3)c12 [GW770249X] | 100 | 100 | 100 | 100 | 100 | 100 | 100 | 90 | 100 | 100
35 | O=C(Nc1n[nH]c2nc(-c3ccc(O)cc3)c(Br)cc12)C1CC1 [SB-725317] | 92 | 100 | 100 | 100 | 100 | 93 | 100 | 100 | 100 | 100
36 | COc1cccc(-n2ncc3c(N/N=C/c4ccncc4)ncnc32)c1 [GW784752X] | 100 | 100 | 100 | 92 | 100 | 100 | 96 | 100 | 100 | 100
37 | CC(C)COC(=O)c1ccc2c(c1)/C(=C/Nc1ccc(S(N)(=O)=O)cc1)C(=O)N2 [GW416981X] | 100 | 100 | 100 | 100 | 100 | 100 | 100 | 87 | 100 | 100
38 | Cc1cc(O)cc(C)c1/C=C/c1cncc(C(N)=O)c1 [GW435821X] | 100 | 100 | 100 | 100 | 100 | 100 | 100 | 88 | 100 | 96
39 | CN(C)c1cc2c(Nc3ccc4c(cnn4Cc4ccccc4)c3)ncnc2cn1 [GW282974X] | 83 | 90 | 95 | 67 | 88 | 70 | 76 | 97 | 85 | 89
40 | Cl.O=C(Nc1ccc(Oc2ccc3[nH]c(NC(=O)c4ccccc4)nc3c2)cc1)Nc1cc(C(F)(F)F)ccc1F [GW709042A] | 81 | 100 | 95 | 100 | 100 | 80 | 100 | 100 | 100 | 100
